From the supplement of paper PMC3545927
This is one part of the list. The true hit rate is not given.

Target: furin, P09958
Test: furin cleavage Z-score vs untreated control; higher = more cleavage, active = 3.5 or more, inactive = 1 or less, 8 variable residues between constant flanks
Method in brief: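 Peptides 8 residues long, fused to a cDNA oligonucleotide, were fixed to magnetic beads by the N-terminus and exposed to purified furin. The 0.01 ml reactions contained 50 mM HEPES pH 7.5 with CaCl2 and NaCl at 1:10 enzyme:substrate and ran 7.5, 15 or 30 min. For the cleavage Z-score, log counts of sequenced released DNA were compared with furin-free reactions, lowess-adjusted and scaled by median absolute deviation.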

furin, P09958, sequence (P09958 whole entry): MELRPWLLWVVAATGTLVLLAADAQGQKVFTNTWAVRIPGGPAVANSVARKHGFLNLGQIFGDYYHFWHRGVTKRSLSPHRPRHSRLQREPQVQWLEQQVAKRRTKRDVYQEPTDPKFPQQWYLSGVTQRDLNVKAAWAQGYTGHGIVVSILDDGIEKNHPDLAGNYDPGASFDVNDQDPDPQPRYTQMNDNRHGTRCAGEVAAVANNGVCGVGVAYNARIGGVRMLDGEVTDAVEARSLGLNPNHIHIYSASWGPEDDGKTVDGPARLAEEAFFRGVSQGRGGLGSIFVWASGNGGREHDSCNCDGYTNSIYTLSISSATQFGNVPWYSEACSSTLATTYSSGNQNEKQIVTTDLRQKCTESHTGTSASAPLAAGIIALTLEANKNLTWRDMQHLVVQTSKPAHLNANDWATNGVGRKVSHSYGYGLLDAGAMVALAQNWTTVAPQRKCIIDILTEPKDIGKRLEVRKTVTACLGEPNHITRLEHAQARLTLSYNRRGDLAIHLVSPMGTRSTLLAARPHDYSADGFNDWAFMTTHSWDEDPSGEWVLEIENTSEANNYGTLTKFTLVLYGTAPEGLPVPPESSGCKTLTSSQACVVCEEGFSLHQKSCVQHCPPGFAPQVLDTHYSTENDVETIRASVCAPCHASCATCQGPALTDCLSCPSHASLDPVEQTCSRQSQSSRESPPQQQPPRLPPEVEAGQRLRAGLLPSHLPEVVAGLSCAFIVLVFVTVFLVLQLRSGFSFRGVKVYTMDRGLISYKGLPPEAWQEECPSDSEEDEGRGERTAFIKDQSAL

Sequence	furin cleavage Z-score (7.5 min)	furin cleavage Z-score (15 min)	furin cleavage Z-score (30 min)
CAQCCDLDPQAGNASASA [HC1491]	0.144 (inactive)	0.912 (inactive)	-0.252 (inactive)
CAMEECSQCLAGNASASA [HC1760]	-0.273 (inactive)	-0.494 (inactive)	0.638 (inactive)
CAEVVFSTWVAGNASASA [HC126]	1.73	-1.1 (inactive)	-0.791 (inactive)
CATSSEPAPSAGNASASA [HC1344]	-0.191 (inactive)	-1.38 (inactive)	-0.0397 (inactive)
CAGLRRRKRDAGNASASA [FS-930]	12.2 (active)	10.2 (active)	8.8 (active)
CATSSRNARNAGNASASA [FS-571]	3.05	4.2 (active)	5.2 (active)
CAISPRQKRDAGNASASA [FS-542]	12.4 (active)	12.3 (active)	9.21 (active)
CATDSRTNRDAGNASASA [FS-1422]	-1.07 (inactive)	-0.239 (inactive)	1.78
CATHRRQKRDAGNASASA [FS-1092]	3.98 (active)	2.56	2.3
CATTPCSGDWAGNASASA [HC1911]	1.59	-1.02 (inactive)	0.621 (inactive)
CAEVGTSTWVAGNASASA [HC2196]	0.089 (inactive)	1.37	0.992 (inactive)
CAEVVTSTWSAGNASASA [HC2257]	0.148 (inactive)	-0.0297 (inactive)	0.967 (inactive)
CASTPCSEHLAGNASASA [HC2532]	1.63	0.136 (inactive)	-0.509 (inactive)
CAVEFLVQAWAGNASASA [HC1471]	-1.03 (inactive)	-0.538 (inactive)	0.302 (inactive)
CALEDNVTPIAGNASASA [HC1434]	-0.871 (inactive)	-0.336 (inactive)	-2.15 (inactive)
CAADLEVVTSAGNASASA [HC986]	0.0893 (inactive)	-0.606 (inactive)	-0.099 (inactive)
CATSSRRKRDAGNASASA [FS-630]	11 (active)	10.2 (active)	7.47 (active)
CARPSRPWRDAGNASASA [FS-1479]	-0.109 (inactive)	1.22	0.811 (inactive)
CAIITRWKRDAGNASASA [FS-1013]	11.5 (active)	11.3 (active)	8.16 (active)
CARPSRQIHKAGNASASA [FS-2286]	1.18	-0.223 (inactive)	1.59
CARPSRVARDAGNASASA [FS-1565]	13.5 (active)	13.3 (active)	9.92 (active)
CATSNSLKRDAGNASASA [FS-885]	-0.606 (inactive)	0.0826 (inactive)	-0.0438 (inactive)
CATSSRSARKAGNASASA [FS-1617]	-0.831 (inactive)	2.68	0.36 (inactive)
CAYDSMKKRDAGNASASA [FS-389]	0.389 (inactive)	0.234 (inactive)	0.576 (inactive)
CAQYLAGLSTAGNASASA [HC1047]	-0.145 (inactive)	1	1.23
CARKKKAWIYAGNASASA [FS-2559]	0.615 (inactive)	-1.67 (inactive)	-1.6 (inactive)
CAVGCCSMSYAGNASASA [HC2016]	-0.196 (inactive)	-0.437 (inactive)	1.21
